In PubChem BioAssay (Tox21):
Records with an inconclusive call do not appear. Active and inactive are the calls of the source. The call rests on the fitted dose curve; in most records, active means well fitted curve in the direction sought with a large enough effect in the repeat runs; inconclusive means weak or mixed curves; inactive means no such curve, though single readings can be large; an effect the other way counts as inactive or inconclusive.

Experiments:
[1] = A CellTox Green Cytotoxicity Assay to monitor cytotoxicity in HEK293 cells - 40 hour (AID 1224871); further: nearly all actives have a fitted effect of over 45% in size
Outline: (§1)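 Read-out: fluorescence of a cell-impermeant cyanine dye staining DNA of dead cells, proportional to cytotoxicity. HEK293, 600 cells/well with reagent, compound (23 nL DMSO) added after 5 h; reads at 0, 8, 16, 24, 32, 40 h.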

[2] = qHTS RealTime-Glo MT Cell Viability Assay in HEK293 cells - 16 hour (AID 1224872); further: nearly all actives have a fitted effect of over 50% in size; further: potency means the concentration at half of the fitted maximal effect
Outline: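 HEK293 cells seeded with NanoLuc/prosubstrate reagent, rested 5 h at 37 C, then dosed and kept at 37 C up to 40 h. Nonlytic real-time luminescence from viable cells read at 0, 8, 16, 24, 32 and 40 h.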

[3] = qHTS RealTime-Glo MT Cell Viability Assay in HepG2 cells - 8 hour (AID 1224873); further: nearly all actives have a fitted effect of over 55% in size
Outline: (§2)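 Real-time viability: cells seeded at 600 per well together with NanoLuc and cell-permeant prosubstrate, compounds added after 5 h incubation. Luminescence tracked at 0, 8, 16, 24, 32 and 40 h of exposure.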

[4] = qHTS RealTime-Glo MT Cell Viability Assay in HEK293 cells - 40 hour (AID 1224874); details: RealTime-Glo luminescence; max response: stronger effect = lower value; further: nearly all actives have a fitted effect of over 50% in size; further: potency means the concentration at half of the fitted maximal effect
Outline: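 Luminescence readout at each listed time point; HEK293, 600 cells/well, RealTime-Glo MT reagent added with cells; compounds pinned (23 nL in DMSO) after 5 h at 37 C; continuous culture at 37 C.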

[5] = A CellTox Green Cytotoxicity Assay to monitor cytotoxicity in HEK293 cells - 24 hour (AID 1224875); further: nearly all actives have a fitted effect of over 45% in size; further: potency means the concentration at half of the fitted maximal effect
Outline: as §1

[6] = A CellTox Green Cytotoxicity Assay to monitor cytotoxicity in HepG2 cells - 16 hour (AID 1224876); further: nearly all actives have a fitted effect of over 45% in size; further: potency means the concentration at half of the fitted maximal effect
Outline: (§3)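 HepG2, 600 cells/well premixed w/ CellTox Green; 5 h settle, 37 C/5% CO2; pintool cpd add (DMSO); 37 C, 40 h; fluorescence read at 0, 8, 16, 24, 32, 40 h.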

[7] = qHTS RealTime-Glo MT Cell Viability Assay in HepG2 cells - 32 hour (AID 1224877); further: nearly all actives have a fitted effect of over 55% in size; further: potency means the concentration at half of the fitted maximal effect
Outline: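 HepG2 cells (600/well) were dispensed with RealTime-Glo reagents, incubated 5 h at 37 °C, then treated with compounds in DMSO for up to 40 h. Nonlytic NanoLuc luminescence reflecting viable cells was read at each stated time point.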

[8] = A CellTox Green Cytotoxicity Assay to monitor cytotoxicity in HepG2 cells - 24 hour (AID 1224878); further: nearly all actives have a fitted effect of over 45% in size; further: potency means the concentration at half of the fitted maximal effect
Outline: as §3

[9] = A CellTox Green Cytotoxicity Assay to monitor cytotoxicity in HepG2 cells - 40 hour (AID 1224879); further: nearly all actives have a fitted effect of over 40% in size; further: potency means the concentration at half of the fitted maximal effect
Outline: as §3

[10] = qHTS RealTime-Glo MT Cell Viability Assay in HepG2 cells - 40 hour (AID 1224870); further: nearly all actives have a fitted effect of over 50% in size; further: potency means the concentration at half of the fitted maximal effect
Outline: as §2
On the % scale 0 is the no-effect control and ±100 the full control effect.

C[C@@H](O)[C@H]1C(=O)N2C(C(=O)O)=C([C@H]3CCCO3)S[C@H]12
inactive: Potency [1] | Potency [2] | Potency [3] | max response [4] 5.96% | Potency [5] | Potency [6] | Potency [7] | Potency [8] | Potency [9]

O=C(O)C[C@H](NC(=O)OCc1ccccc1)C(=O)O
inactive: Potency [1] | Potency [2] | Potency [3] | max response [4] -0.276% | Potency [5] | Potency [6] | Potency [7] | Potency [8] | Potency [9]

Cc1cc(O)ccc1O
inactive: Potency [10] | Potency [3] | Potency [6] | Potency [7] | Potency [8] | Potency [9]

COC(=O)[C@H]1[C@H]2C[C@@H]3c4[nH]c5cc(OC)ccc5c4CCN3C[C@H]2C[C@@H](OC(=O)/C=C/c2ccc(O)c(OC)c2)[C@@H]1OC
inactive: Potency [10] | Potency [7]
active: Potency [5] 16.9 µM | Potency [6] 23.9 µM | Potency [8] 26.8 µM | Potency [9] 23.9 µM

CC(=O)c1ccc([N+](=O)[O-])cc1
inactive: Potency [10] | Potency [2] | Potency [3] | Potency [5] | Potency [6] | Potency [7] | Potency [8] | Potency [9]

C[C@H]1C[C@H](O)c2ccsc2S1(=O)=O
inactive: Potency [10] | Potency [2] | Potency [3] | Potency [5] | Potency [6] | Potency [7] | Potency [8] | Potency [9]

CCCCCCCCC(CCCCCC)C(=O)O (stereo not given)
active: Potency [8] 61.6 µM | Potency [9] 61.6 µM
inactive: Potency [1] | Potency [2] | Potency [3] | max response [4] -3.96% | Potency [5] | Potency [6] | Potency [7]

CN1CC(=O)N2[C@H](c3ccc4c(c3)OCO4)c3[nH]c4ccccc4c3C[C@@H]2C1=O
inactive: Potency [1] | Potency [2] | Potency [3] | max response [4] -16.3% | Potency [5] | Potency [6] | Potency [7] | Potency [8] | Potency [9]

O[C@@H]1CO[C@H]2[C@@H]1OC[C@@H]2O
inactive: Potency [1] | Potency [2] | Potency [3] | max response [4] 8.95% | Potency [5] | Potency [6] | Potency [7] | Potency [8] | Potency [9]

O=C1NC(=O)c2cc([N+](=O)[O-])ccc21
inactive: Potency [1] | Potency [2] | Potency [3] | max response [4] 2.79% | Potency [5] | Potency [6] | Potency [7] | Potency [8] | Potency [9]

CCC(OCCCOC)OC(C)=O (stereo not given)
inactive: Potency [1] | Potency [2] | Potency [3] | max response [4] 3.03% | Potency [5] | Potency [6] | Potency [7] | Potency [8] | Potency [9]

CC(=O)OCCN(CCOC(C)=O)c1ccc(N=Nc2ccc([N+](=O)[O-])cc2C#N)cc1
inactive: Potency [10] | Potency [5] | Potency [6] | Potency [7] | Potency [8] | Potency [9]

Cc1ccco1
inactive: Potency [1] | Potency [2] | Potency [3] | max response [4] 15.4% | Potency [5] | Potency [6] | Potency [7] | Potency [8] | Potency [9]

CC(C)c1nc(CN(C)C(=O)N[C@H](C(=O)N[C@@H](Cc2ccccc2)C[C@H](O)[C@H](Cc2ccccc2)NC(=O)OCc2cncs2)C(C)C)cs1
inactive: Potency [10] | Potency [3] | Potency [6] | Potency [7] | Potency [8]
active: Potency [4] 21.3 µM | Potency [9] 21.3 µM

C=C1C[C@@]23CC[C@H]4[C@@](C)(CCC[C@@]4(C)C(=O)O[C@@H]4O[C@H](CO)[C@@H](O)[C@H](O)[C@H]4O)[C@@H]2CC[C@]1(O[C@@H]1O[C@H](CO)[C@@H](O)[C@H](O[C@@H]2O[C@H](CO)[C@@H](O)[C@H](O)[C@H]2O)[C@H]1O[C@@H]1O[C@H](CO)[C@@H](O)[C@H](O)[C@H]1O)C3
inactive: Potency [1] | Potency [2] | Potency [3] | max response [4] 3.82% | Potency [5] | Potency [6] | Potency [7] | Potency [8] | Potency [9]

CCCCOc1ccc(OCCCN2CCOCC2)cc1
inactive: Potency [1] | Potency [2] | Potency [3] | max response [4] -27.6% | Potency [5] | Potency [6] | Potency [7] | Potency [8] | Potency [9]

CC(CCC(=O)O)C(=O)O (stereo not given)
inactive: Potency [10] | Potency [3] | max response [4] 0% | Potency [5] | Potency [6] | Potency [7] | Potency [8] | Potency [9]

NC1[C@H]2CN(c3nc4c(cc3F)c(=O)c(C(=O)O)cn4-c3ccc(F)cc3F)C[C@@H]12 (stereo not given in full)
inactive: Potency [10] | Potency [2] | Potency [3] | Potency [6] | Potency [7] | Potency [8] | Potency [9]

COc1cc(C(=O)NC2CCN(C)CC2)ccc1Nc1ncc2c(n1)N(C1CCCC1)CC(F)(F)C(=O)N2C
active: Potency [10] 44.9 µM | Potency [2] 2 µM | Potency [5] 20 µM | Potency [6] 44.9 µM | Potency [7] 40 µM | Potency [8] 40 µM | Potency [9] 22.5 µM

CC1(CN2CCC(n3c(=O)[nH]c4ccccc43)CC2)OCc2ccccc2-n2cccc21 (stereo not given)
inactive: Potency [10] | Potency [5] | Potency [6] | Potency [8]
active: Potency [2] 10.7 µM | Potency [4] 19 µM

COC(=O)c1nc(Cl)c(Cl)nc1N
active: Potency [10] 12 µM | Potency [2] 12 µM | Potency [4] 4.77 µM | Potency [7] 10.7 µM

Brc1cc2ccccc2c2ccccc12
active: Potency [9] 39.2 µM
inactive: Potency [10] | Potency [3] | Potency [5] | Potency [6] | Potency [7] | Potency [8]

CCN(CC)CCNC(=O)COc1ccc(OC)cc1
inactive: Potency [1] | Potency [2] | Potency [3] | max response [4] 13.7% | Potency [5] | Potency [6] | Potency [7] | Potency [8] | Potency [9]

COc1ncnc(NS(=O)(=O)c2ccc(N)cc2)c1OC
inactive: Potency [1] | Potency [2] | Potency [3] | max response [4] -0.242% | Potency [5] | Potency [7]
